This is an account of results in PubChem BioAssay (EPA / NIEHS).

As a reminder, the AC50 is the concentration at which the activity in the assay is half-maximal.

Records with an inconclusive call do not appear. Activity calls are given as the source filed them. How the source made its calls: active means hit-call score of the fitted dose curve at least 0.9, where 1 is the maximum; inconclusive means response in the unintended direction; inactive means score below 0.9.

rat Somatostatin Receptor (SST), Sstr1 (gene 25033), sequence (P28646 whole entry, looked up): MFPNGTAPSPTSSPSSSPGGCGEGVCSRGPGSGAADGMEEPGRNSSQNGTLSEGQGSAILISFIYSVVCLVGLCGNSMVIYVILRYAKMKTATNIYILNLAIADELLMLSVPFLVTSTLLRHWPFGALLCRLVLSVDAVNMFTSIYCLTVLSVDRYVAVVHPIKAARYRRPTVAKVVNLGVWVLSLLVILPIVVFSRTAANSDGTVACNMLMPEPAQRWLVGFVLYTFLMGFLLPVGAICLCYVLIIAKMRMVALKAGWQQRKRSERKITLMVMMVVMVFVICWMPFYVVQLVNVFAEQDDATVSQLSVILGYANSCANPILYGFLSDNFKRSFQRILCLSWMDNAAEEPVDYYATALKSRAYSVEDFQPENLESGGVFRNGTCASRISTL
rat Opioid Receptor, Non-selective Binding, Oprm1 (gene 25601), sequence (P33535 whole entry, looked up): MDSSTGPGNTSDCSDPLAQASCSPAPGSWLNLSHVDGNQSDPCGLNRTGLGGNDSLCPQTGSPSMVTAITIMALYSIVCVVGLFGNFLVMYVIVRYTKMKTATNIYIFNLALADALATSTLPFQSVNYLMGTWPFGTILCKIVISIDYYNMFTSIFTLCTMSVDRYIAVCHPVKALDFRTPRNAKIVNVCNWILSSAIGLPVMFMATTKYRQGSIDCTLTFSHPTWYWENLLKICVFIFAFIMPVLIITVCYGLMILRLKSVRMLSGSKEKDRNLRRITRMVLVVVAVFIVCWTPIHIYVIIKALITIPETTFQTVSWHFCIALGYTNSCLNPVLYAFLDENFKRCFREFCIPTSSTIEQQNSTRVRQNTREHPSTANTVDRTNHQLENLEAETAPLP
rat Vasopressin 1 Receptor (V1), Avpr1a (gene 25107), sequence (P30560 whole entry, looked up): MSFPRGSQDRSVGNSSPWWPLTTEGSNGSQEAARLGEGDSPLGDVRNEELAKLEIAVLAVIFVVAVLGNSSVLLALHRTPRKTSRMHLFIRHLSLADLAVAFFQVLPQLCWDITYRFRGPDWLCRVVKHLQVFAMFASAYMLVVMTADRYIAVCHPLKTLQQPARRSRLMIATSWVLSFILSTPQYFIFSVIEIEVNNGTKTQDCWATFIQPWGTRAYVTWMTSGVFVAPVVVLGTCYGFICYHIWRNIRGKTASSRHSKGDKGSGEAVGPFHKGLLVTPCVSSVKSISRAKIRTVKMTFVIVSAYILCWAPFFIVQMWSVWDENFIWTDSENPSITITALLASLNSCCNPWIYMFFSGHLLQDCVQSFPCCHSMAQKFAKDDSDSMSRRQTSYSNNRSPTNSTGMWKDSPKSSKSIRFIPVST
human Neonicotinoid receptor (NNR), CHRNA2 (gene 1135), sequence (Q15822 whole entry, looked up): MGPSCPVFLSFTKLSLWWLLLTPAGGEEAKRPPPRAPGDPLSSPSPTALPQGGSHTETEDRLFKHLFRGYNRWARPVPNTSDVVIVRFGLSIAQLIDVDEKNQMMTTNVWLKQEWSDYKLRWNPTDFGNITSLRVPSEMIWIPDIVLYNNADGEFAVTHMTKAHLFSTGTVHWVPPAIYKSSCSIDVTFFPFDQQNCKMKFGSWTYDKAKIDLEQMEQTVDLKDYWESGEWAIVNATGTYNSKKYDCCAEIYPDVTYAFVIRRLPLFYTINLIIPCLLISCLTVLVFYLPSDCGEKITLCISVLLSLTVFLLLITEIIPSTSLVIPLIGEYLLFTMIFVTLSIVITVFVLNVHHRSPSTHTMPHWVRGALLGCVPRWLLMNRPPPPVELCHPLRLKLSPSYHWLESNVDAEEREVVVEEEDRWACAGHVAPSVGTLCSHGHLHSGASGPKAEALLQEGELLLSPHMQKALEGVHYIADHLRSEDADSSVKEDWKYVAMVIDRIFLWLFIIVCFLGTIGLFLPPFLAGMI
rat Neonicotinoid receptor (NNR), Chrna7 (gene 25302), sequence (Q05941 whole entry, looked up): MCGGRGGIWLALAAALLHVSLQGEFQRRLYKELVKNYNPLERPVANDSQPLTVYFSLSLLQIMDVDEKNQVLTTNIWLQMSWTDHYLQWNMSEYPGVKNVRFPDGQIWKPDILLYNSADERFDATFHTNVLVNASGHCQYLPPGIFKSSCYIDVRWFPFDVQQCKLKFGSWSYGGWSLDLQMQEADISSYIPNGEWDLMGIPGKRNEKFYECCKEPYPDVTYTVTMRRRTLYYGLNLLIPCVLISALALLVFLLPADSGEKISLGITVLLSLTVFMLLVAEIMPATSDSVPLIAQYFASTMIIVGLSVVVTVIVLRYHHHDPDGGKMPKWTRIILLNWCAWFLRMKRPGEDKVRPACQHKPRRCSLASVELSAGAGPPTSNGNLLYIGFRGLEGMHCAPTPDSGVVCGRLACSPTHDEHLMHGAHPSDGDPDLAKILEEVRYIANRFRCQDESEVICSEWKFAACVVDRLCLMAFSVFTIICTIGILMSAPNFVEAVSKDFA

One assay deals with human Neonicotinoid receptor (NNR), CHRNA2 (gene 1135) (UniProt Q15822). The assay is described as follows: NVS_LGIC_hNNR_NBungSens: NovaScreen (NVS) Ligand-Gated Ion Channel Assay for human Neonicotinoid receptor (NNR) (AID 2283313). In short, it runs like this:
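Compounds first screened in duplicate at 25 uM, then actives re-tested in single-replicate dose series up to 50 uM. Binding measured as displacement of specific radioligand from neuroblastoma membrane receptors after 2 h, scintillation read on filters.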
Take `S=C1NCCN1`: the molecule was classed as inactive. Turning to `CSc1nnc(C(C)(C)C)c(=O)n1N`, the result was inactive. `C[N+]1(C)CCCCC1`: the AC50 was 11.2 µM (active).

Regarding `CC(=NC#N)N(C)Cc1ccc(Cl)nc1`, the AC50 was 4.61 µM (active).

In another assay the target is rat Somatostatin Receptor (SST), Sstr1 (gene 25033) (UniProt P28646). The assay is described as follows: NVS_GPCR_rSST: NovaScreen (NVS) G Protein-Coupled Receptor Assay for rat Somatostatin Receptor (SST) (AID 2283314). The procedure, abridged:
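Single-concentration duplicate screen (25 uM), then concentration-response up to 50 uM for chemicals passing a threshold such as 30% inhibition. Membranes came from rat forebrain. Binding was measured 1 h post-dose by filter radiodetection and scintillation, relative to DMSO.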
Take `CC(C)=CC1C(C(=O)OCN2C(=O)C3=C(CCCC3)C2=O)C1(C)C` (configuration not stated): the molecule was classed as inactive.

For the molecule `CC[C@H](C)[C@H]1O[C@]2(C=C[C@@H]1C)C[C@@H]1C[C@@H](C/C=C(\C)[C@@H](O[C@H]3C[C@H](OC)[C@@H](O[C@H]4C[C@H](OC)[C@@H](NC)[C@H](C)O4)[C@H](C)O3)[C@@H](C)/C=C/C=C3\CO[C@@H]4[C@H](O)C(C)=C[C@@H](C(=O)O1)[C@]34O)O2`, the AC50 is 2.49 µM (active).

On to `N#CSCSC#N`, for which the result was inactive.

The next assay deals with rat Neonicotinoid receptor (NNR), Chrna7 (gene 25302) (UniProt Q05941). Nature of the assay: NVS_LGIC_rNNR_BungSens: NovaScreen (NVS) Ligand-Gated Ion Channel Assay for rat Neonicotinoid receptor (NNR) (AID 2283315). In short, it runs like this:
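Rat cortical membrane preparation incubated 2.5 h with tritiated or iodinated radioligand and test chemical. Bound radioactivity was filtered and counted by scintillation, and displacement was analysed against DMSO.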
Regarding `Cc1ccn2nc(S(=O)(=O)Nc3c(F)cccc3F)nc2n1`, the molecule was called inactive.

On to `C[N+]1(C)CCCCC1`, for which the half-maximal activity concentration (AC50) is 6.52 µM (active). As to `CCOP(=O)(OCC)Oc1cc(C)nc(C(C)C)n1`, the molecule was called inactive. In the case of `CC(=NC#N)N(C)Cc1ccc(Cl)nc1`, the AC50 is 8.03 µM (active). On to `CCCOc1nn(C(=O)NS(=O)(=O)c2ccccc2C(=O)OC)c(=O)n1C`, for which the molecule was classed as inactive.

The next assay deals with rat Vasopressin 1 Receptor (V1), Avpr1a (gene 25107) (UniProt P30560). The assay is described as follows: NVS_GPCR_rV1: NovaScreen (NVS) G Protein-Coupled Receptor Assay for rat Vasopressin 1 Receptor (V1) (AID 2283316). As for the experimental part:
NVS_GPCR_rV1 is a biochemical, single-readout assay that uses extracted gene-proteins from Rat liver membranes in a tissue-based cell-free assay. Measurements were taken 1.5 hours after chemical dosing in a 48-well plate.NVS_GPCR_rV1 is one of one assay component(s) measured or calculated from the NVS_GPCR_rV1 assay. It is designed to make measurements of radioligand binding, a form of binding reporter, as detected with scintillation counting signals by Filter-based radiodetection technology.Data from the assay component NVS_GPCR_rV1 was analyzed into 1 assay endpoint. This assay endpoint, NVS_GPCR_rV1, was analyzed in the positive analysis fitting direction relative to DMSO as the negative control and baseline of activity. Using a type of binding reporter, loss-of-signal activity can be used to understand changes in the binding as they relate to the gene Avpr1a. Furthermore, this assay endpoint can be referred to as a primary readout, because the performed assay has only produced 1 assay endpoint. To generalize the intended target to other relatable targets, this assay endpoint is annotated to the gpcr intended target family, where the subfamily is rhodopsin-like receptor.
Binding assays used specific radioligands (tritiated, iodinated) with non-radioactive competitive displacement ligands in agonist or antagonist protocols (as indicated) and various reference compounds and inhibitors to titrate specific binding to receptors and transporters. Most enzyme assays (CYPs, kinases, phosphatases, proteases, HDACs) used recombinant protein and specific substrates (fluorescence mostly, some colorimetric and radioactive) and inhibitors, followed by a biochemical separation of substrate and product. All assays for the biochemical HTS were initially run in duplicate at a single concentration (10 uM for CYP450 assays and 25 uM for all others). Assay-chemical combinations meeting a pre-defined threshold (e.g., 30% inhibition and other criteria defined below) were then run in singleton concentration-response format with maximum concentration of 20 uM for CYPs and 50 uM for all others. Each assay was run with positive and negative controls, and concurrent controls on every plate. The follow-up (secondary) screen tested active chemical-pairs in concentration series, as well as a few additional assays not tested in the primary screen, some selected negative inactives, and several cases re-run in the concentration series for confirmatory purposes.
As for `COc1cccc(C(=O)NN(C(=O)c2cc(C)cc(C)c2)C(C)(C)C)c1C`, the AC50 was 0.491 µM (active). On the same count and under the same terms, to `N#CSCSC#N` belongs 2.01 µM (active).

With `COc1ccc(C(=CC(=O)N2CCOCC2)c2ccc(Cl)cc2)cc1OC`, the AC50 was 6.22 µM (active). Take `CON=C(C(=O)OC)c1ccccc1CON=C(C)c1cccc(C(F)(F)F)c1`: the AC50 was 11.1 µM (active).

A further assay deals with Voltage-dependent N-type calcium channel subunit alpha-1B (Rattus norvegicus) (UniProt Q02294). Nature of the assay: NVS_IC_rCaChN: NovaScreen (NVS) Ion Channel Assay for rat Calcium Channel, Type N (CaChN) (AID 2283317).
As for `CCCCOC(=O)c1ccccc1C(=O)O`, the result was inactive. On to `CC[C@H](C)[C@H]1O[C@]2(C=C[C@@H]1C)C[C@@H]1C[C@@H](C/C=C(\C)[C@@H](O[C@H]3C[C@H](OC)[C@@H](O[C@H]4C[C@H](OC)[C@@H](NC)[C@H](C)O4)[C@H](C)O3)[C@@H](C)/C=C/C=C3\CO[C@@H]4[C@H](O)C(C)=C[C@@H](C(=O)O1)[C@]34O)O2`, for which the outcome was inactive.

Regarding `COP(=O)(OC)C(O)C(Cl)(Cl)Cl` (configuration not stated), the result was inactive. As for `CCCCSP(=O)(SCCCC)SCCCC`, the result was inactive.

The target of the next assay is rat Opioid Receptor, Non-selective Binding, Oprm1 (gene 25601) (UniProt P33535). The assay is described as follows: NVS_GPCR_rOpiate_NonSelective: NovaScreen (NVS) G Protein-Coupled Receptor Assay for rat Opioid Receptor, Non-selective Binding (AID 2283318). The procedure, abridged:
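Filter-based radioligand displacement using rat forebrain membrane preparations, measured 1.5 h post-dosing. Single-concentration duplicate screen at 25 uM, follow-up in concentration series; activity taken as signal loss relative to DMSO.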
In the case of `CCOC(=O)CC(SP(=O)(OC)OC)C(=O)OCC` (configuration not stated), the molecule was classed as inactive.

With `CC(C)=CC1C(C(=O)OCN2C(=O)C3=C(CCCC3)C2=O)C1(C)C` (configuration not stated), the molecule was called inactive. With `CCOP(=S)(OCC)Oc1ccc2c(C)c(Cl)c(=O)oc2c1`, the outcome was inactive.

Take `CCc1cccc(C)c1N(C(=O)CCl)C(C)COC` (configuration not stated): the AC50 was 14.7 µM (active). Consider `CCc1cccc(CC)c1N(COC)C(=O)CCl`, for which the molecule was called inactive. For the molecule `CC[C@H](C)[C@H]1O[C@]2(C=C[C@@H]1C)C[C@@H]1C[C@@H](C/C=C(\C)[C@@H](O[C@H]3C[C@H](OC)[C@@H](O[C@H]4C[C@H](OC)[C@@H](NC)[C@H](C)O4)[C@H](C)O3)[C@@H](C)/C=C/C=C3\CO[C@@H]4[C@H](O)C(C)=C[C@@H](C(=O)O1)[C@]34O)O2`, the outcome was inactive. Take `CCCOCC(=Nc1ccc(Cl)cc1C(F)(F)F)n1ccnc1`: the AC50 was 12.1 µM (active). Regarding `C[Si](Cn1cncn1)(c1ccc(F)cc1)c1ccc(F)cc1`, the result was inactive. On the same count and under the same terms, the entry for `COc1ccc(C(=CC(=O)N2CCOCC2)c2ccc(Cl)cc2)cc1OC` is “inactive”.

The test system of another assay is NCBI gene 24521. The assay is described as follows: NVS_IC_rKATPCh: NovaScreen (NVS) Ion Channel Assay for rat Potassium Channel, ATP-Sensitive (KATPCh) (AID 2283319). In short, it runs like this:
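Primary duplicate screen at 25 uM, then singleton concentration series to 50 uM maximum, in a rat cortex membrane radioligand displacement assay. Binding measured by filtration and scintillation 2 h post-dose; DMSO baseline.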
In the case of `CC1=NNC(=O)N(/N=C/c2cccnc2)C1`, the molecule was classed as inactive.

For the molecule `Nc1nc(N)nc(NC2CC2)n1`, the call was inactive. Turning to `CSc1nnc(C(C)(C)C)c(=O)n1N`, the call was inactive. Same read-out and setting: the entry for `CNC(=O)ON=C(SC)C(=O)N(C)C` is “inactive”. For `CN(C)C(=O)Nc1cccc(C(F)(F)F)c1`, the AC50 is 10.9 µM (active).

Take `COc1ccc(C(=CC(=O)N2CCOCC2)c2ccc(Cl)cc2)cc1OC`: the molecule was classed as inactive. As for `COP(=O)(OC)OC(Br)C(Cl)(Cl)Br` (configuration not stated), the molecule was classed as inactive.

Tested on in a further assay: not listed separately
Nature of the assay: NVS_IC_rCaDHPRCh_L: NovaScreen (NVS) Ion Channel Assay for rat Calcium Channel, Type L, Dihydropyridine Site (CaDHPRCh_L) (AID 2283320). The procedure, abridged: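 Rat cortex membrane preparation; dihydropyridine-site radioligand displacement read 1 h post-dose by filtration and scintillation. Primary single-point screen 25 uM in duplicate, then concentration series to 50 uM maximum; DMSO as negative control.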
With `CC(C)=CC1C(C(=O)OCN2C(=O)C3=C(CCCC3)C2=O)C1(C)C` (configuration not stated), the half-maximal activity concentration (AC50) was 38.2 µM (active).

For `CC[C@H](C)[C@H]1O[C@]2(C=C[C@@H]1C)C[C@@H]1C[C@@H](C/C=C(\C)[C@@H](O[C@H]3C[C@H](OC)[C@@H](O[C@H]4C[C@H](OC)[C@@H](NC)[C@H](C)O4)[C@H](C)O3)[C@@H](C)/C=C/C=C3\CO[C@@H]4[C@H](O)C(C)=C[C@@H](C(=O)O1)[C@]34O)O2`, the AC50 was 4.83 µM (active). On the same count and under the same terms, the figure for `FC(F)C(F)(F)OCC(Cn1cncn1)c1ccc(Cl)cc1Cl` (configuration not stated) is 12.6 µM (active). Consider `CCCOCC(=Nc1ccc(Cl)cc1C(F)(F)F)n1ccnc1`, for which the outcome was inactive. `C[Si](Cn1cncn1)(c1ccc(F)cc1)c1ccc(F)cc1`: the AC50 was 25.7 µM (active). On to `CN1COCN(Cc2cnc(Cl)s2)C1=N[N+](=O)[O-]`, for which the outcome was inactive. On to `COc1ccc(C(=CC(=O)N2CCOCC2)c2ccc(Cl)cc2)cc1OC`, for which the result was inactive.

The target of a further assay is Sodium channel protein type 1 subunit alpha (Rattus norvegicus) (UniProt P04774). Nature of the assay: NVS_IC_rNaCh_site2: NovaScreen (NVS) Ion Channel Assay for rat Sodium Channel, Site 2 (NaCh) (AID 2283322).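 Further: hit means loss of radioligand binding signal relative to DMSO so AC50 marks displacement.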 In short, it runs like this: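 Initial duplicate single-point testing at 25 uM, followed by concentration-response runs for actives. Binding of radioligand to rat forebrain membranes quantified after 1 h via filter-based radiodetection.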
Regarding `CC(C1CC1)C(O)(Cn1cncn1)c1ccc(Cl)cc1` (configuration not stated), the molecule was called inactive. For the molecule `CSc1nc(NC(C)C)nc(NC(C)C)n1`, the AC50 is 11.9 µM (active).

Regarding `CC[C@H](C)[C@H]1O[C@]2(C=C[C@@H]1C)C[C@@H]1C[C@@H](C/C=C(\C)[C@@H](O[C@H]3C[C@H](OC)[C@@H](O[C@H]4C[C@H](OC)[C@@H](NC)[C@H](C)O4)[C@H](C)O3)[C@@H](C)/C=C/C=C3\CO[C@@H]4[C@H](O)C(C)=C[C@@H](C(=O)O1)[C@]34O)O2`, the AC50 is 16.6 µM (active). With `Cc1cc(C2CC2)nc(Nc2ccccc2)n1`, the AC50 was 9.68 µM (active). On the same count and under the same terms, the figure for `FC(F)C(F)(F)OCC(Cn1cncn1)c1ccc(Cl)cc1Cl` (configuration not stated) is 25 µM (active). `CCCOCC(=Nc1ccc(Cl)cc1C(F)(F)F)n1ccnc1`: the outcome was inactive. As for `Nc1c(Cl)cc([N+](=O)[O-])cc1Cl`, the molecule was classed as inactive. Regarding `C[Si](Cn1cncn1)(c1ccc(F)cc1)c1ccc(F)cc1`, the AC50 was 18.1 µM (active). Turning to `CCC(=O)Nc1ccc(Cl)c(Cl)c1`, the result was inactive.
